The supplement of paper PMC10849652
Targets with a hit are over-represented here; the source holds about 8,800 in all. About 0.5% of all pairs of compound and target were hits. Unmarked numbers belong to inactive results.

Key:
Assay in all cases: log2 fold change, soluble protein after heating vs DMSO (PISA); higher = thermal stabilisation; K562 lysate, 10 uM; active = over 0.2 and 3.5 SD of the protein, either way, in both replicates (recomputed)
nilotinib = compound: Cc1cn(-c2cc(NC(=O)c3ccc(C)c(Nc4nccc(-c5cccnc5)n4)c3)cc(C(F)(F)F)c2)cn1 [nilotinib]
Procedure, shortened: (§1)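 Thermal stability, expressed as log-two fold change relative to solvent controls, is given from duplicates. Crude K562 extract in PBS pH 7.4 with 1 mM MgCl2, at 1 mg/mL protein, was treated with 10 μM compound for 30 min and heated in aliquots for 3 min across 48°C-58°C. After pooling, adjustment to 0.5% NP-40 at 4°C and centrifugation at 21,000xg for 90 min, supernatant protein was measured by TMTpro 16plex LC-MS/MS with channel sums equalised.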

[1] = compound: Cc1nc(Nc2n[nH]c3c2CN(C(=O)N[C@H](CN(C)C)c2ccccc2)C3(C)C)c2sccc2n1
Procedure, shortened: as §1

dasatinib = compound: Cc1nc(Nc2ncc(C(=O)Nc3c(C)cccc3Cl)s2)cc(N2CCN(CCO)CC2)n1 [dasatinib]
Procedure, shortened: as §1

[2] = compound: Cc1ncc(-c2ccnc(Nc3ccc(S(C)(=O)=O)cc3)n2)n1C(C)C
Procedure, shortened: as §1

[3] = compound: Cn1cc(-c2ccc3c(c2)CCN3C(=O)Cc2cccc(C(F)(F)F)c2)c2c(N)ncnc21
Procedure, shortened: as §1

quisinostat = compound: Cn1cc(CNCC2CCN(c3ncc(C(=O)NO)cn3)CC2)c2ccccc21 [quisinostat]
Procedure, shortened: as §1

tipifarnib = compound: Cn1cncc1[C@@](N)(c1ccc(Cl)cc1)c1ccc2c(c1)c(-c1cccc(Cl)c1)cc(=O)n2C [tipifarnib]
Procedure, shortened: as §1

[4] = compound: NC(=O)Nc1cc(-c2cccc(F)c2)sc1C(=O)N[C@H]1CCCNC1
Procedure, shortened: as §1

[5] = compound: NC(=O)c1cnc(N[C@@H]2CCCC[C@@H]2N)nc1Nc1cccc(-n2nccn2)c1
Procedure, shortened: as §1

[6] = compound: NC1(c2ccc(-c3nc4ccn5c(=O)[nH]nc5c4cc3-c3ccccc3)cc2)CCC1
Procedure, shortened: as §1

[7] = compound: NCC(=O)Nc1ccc(-n2nc(C(F)(F)F)cc2-c2ccc3c(ccc4ccccc43)c2)cc1
Procedure, shortened: as §1

vorinostat = compound: O=C(CCCCCCC(=O)Nc1ccccc1)NO [vorinostat]
Procedure, shortened: as §1

silmitasertib = compound: O=C(O)c1ccc2c(c1)nc(Nc1cccc(Cl)c1)c1ccncc12 [silmitasertib]
Procedure, shortened: as §1

[8] = compound: O=C1NC(=O)C(c2cnc3ccccn23)=C1c1cn2c3c(cc(F)cc13)CN(C(=O)N1CCCCC1)CC2
Procedure, shortened: as §1

entospletinib = compound: c1cn2cc(-c3ccc4cn[nH]c4c3)nc(Nc3ccc(N4CCOCC4)cc3)c2n1 [entospletinib]
Procedure, shortened: as §1

Sequence of UniProt O14979 (O14979 whole entry, looked up): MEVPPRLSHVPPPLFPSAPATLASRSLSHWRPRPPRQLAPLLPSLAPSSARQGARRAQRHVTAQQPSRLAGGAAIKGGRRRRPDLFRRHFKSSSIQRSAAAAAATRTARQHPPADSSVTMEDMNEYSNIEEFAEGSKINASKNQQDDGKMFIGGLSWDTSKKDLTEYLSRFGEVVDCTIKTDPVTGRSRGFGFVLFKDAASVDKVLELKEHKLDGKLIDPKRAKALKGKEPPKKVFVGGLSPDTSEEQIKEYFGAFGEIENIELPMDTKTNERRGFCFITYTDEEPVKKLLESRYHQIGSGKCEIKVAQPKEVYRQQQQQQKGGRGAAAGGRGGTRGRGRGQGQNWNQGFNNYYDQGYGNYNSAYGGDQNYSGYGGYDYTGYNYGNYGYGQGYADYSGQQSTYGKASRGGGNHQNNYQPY
Sequence of UniProt Q68CZ6 (Q68CZ6 whole entry, looked up): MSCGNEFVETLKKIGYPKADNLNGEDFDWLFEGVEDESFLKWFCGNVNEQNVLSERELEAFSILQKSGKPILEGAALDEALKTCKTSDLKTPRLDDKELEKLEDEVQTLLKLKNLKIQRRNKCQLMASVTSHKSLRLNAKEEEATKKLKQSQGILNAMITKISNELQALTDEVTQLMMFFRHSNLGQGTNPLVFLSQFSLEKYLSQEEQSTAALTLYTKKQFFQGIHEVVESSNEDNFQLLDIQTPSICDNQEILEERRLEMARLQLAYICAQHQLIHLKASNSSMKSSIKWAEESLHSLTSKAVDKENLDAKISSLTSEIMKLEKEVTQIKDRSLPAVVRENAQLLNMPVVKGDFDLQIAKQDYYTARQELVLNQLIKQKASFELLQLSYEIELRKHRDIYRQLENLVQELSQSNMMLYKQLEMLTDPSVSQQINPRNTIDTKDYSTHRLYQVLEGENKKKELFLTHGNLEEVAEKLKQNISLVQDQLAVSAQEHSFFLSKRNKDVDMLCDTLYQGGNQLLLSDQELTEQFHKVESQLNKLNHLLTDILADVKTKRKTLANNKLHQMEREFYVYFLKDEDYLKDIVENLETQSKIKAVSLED
Sequence of UniProt Q9HAV0 (Q9HAV0 whole entry, looked up): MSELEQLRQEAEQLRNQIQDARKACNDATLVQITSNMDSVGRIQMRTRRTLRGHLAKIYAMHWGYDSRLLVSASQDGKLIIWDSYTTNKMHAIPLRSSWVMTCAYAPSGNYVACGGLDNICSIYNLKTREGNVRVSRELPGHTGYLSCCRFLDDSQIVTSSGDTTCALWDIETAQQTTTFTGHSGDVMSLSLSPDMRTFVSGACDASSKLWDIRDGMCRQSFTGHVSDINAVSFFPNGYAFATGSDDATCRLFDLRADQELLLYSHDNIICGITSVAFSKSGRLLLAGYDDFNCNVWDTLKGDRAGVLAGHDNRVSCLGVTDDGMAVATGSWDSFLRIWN
Sequence of UniProt P35914 (P35914 whole entry, looked up): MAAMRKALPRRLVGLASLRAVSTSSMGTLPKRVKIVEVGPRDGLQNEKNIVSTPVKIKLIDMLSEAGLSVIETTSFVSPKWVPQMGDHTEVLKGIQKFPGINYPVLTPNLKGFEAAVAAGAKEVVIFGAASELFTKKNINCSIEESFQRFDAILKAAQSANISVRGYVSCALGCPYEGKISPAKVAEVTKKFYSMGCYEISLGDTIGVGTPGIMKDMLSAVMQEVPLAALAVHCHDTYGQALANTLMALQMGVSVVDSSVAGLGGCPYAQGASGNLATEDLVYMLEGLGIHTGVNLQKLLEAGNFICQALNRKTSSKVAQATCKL
Sequence of UniProt P49840 (P49840 whole entry, looked up): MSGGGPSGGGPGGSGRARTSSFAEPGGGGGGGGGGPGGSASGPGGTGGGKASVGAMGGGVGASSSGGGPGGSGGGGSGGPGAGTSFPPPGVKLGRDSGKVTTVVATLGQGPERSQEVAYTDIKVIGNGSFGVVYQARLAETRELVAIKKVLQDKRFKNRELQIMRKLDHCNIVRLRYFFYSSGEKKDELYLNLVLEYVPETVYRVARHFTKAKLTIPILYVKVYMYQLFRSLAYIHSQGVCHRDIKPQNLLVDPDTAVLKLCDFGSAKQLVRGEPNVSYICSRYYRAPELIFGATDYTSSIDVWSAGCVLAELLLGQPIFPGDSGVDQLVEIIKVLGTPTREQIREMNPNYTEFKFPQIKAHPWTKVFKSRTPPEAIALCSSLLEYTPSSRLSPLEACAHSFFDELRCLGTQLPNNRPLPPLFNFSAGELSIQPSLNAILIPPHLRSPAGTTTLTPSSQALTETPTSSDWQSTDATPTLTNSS
Sequence of UniProt Q9Y5Q8 (Q9Y5Q8 whole entry, looked up): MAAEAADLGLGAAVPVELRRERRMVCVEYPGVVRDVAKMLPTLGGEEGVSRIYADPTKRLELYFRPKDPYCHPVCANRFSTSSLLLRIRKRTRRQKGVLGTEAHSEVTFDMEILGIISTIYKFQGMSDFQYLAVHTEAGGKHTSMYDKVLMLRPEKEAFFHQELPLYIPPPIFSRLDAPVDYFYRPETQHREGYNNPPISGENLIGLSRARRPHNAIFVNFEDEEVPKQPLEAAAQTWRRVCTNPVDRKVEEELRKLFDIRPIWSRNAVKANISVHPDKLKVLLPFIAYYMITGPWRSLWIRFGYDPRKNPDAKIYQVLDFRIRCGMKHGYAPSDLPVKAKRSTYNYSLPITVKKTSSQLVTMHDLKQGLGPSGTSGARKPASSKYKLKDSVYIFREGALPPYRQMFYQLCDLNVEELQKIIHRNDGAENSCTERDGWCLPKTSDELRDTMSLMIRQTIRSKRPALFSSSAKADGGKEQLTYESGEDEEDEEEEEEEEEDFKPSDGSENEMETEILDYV
Sequence of UniProt A6NDN3 (A6NDN3 whole entry, looked up): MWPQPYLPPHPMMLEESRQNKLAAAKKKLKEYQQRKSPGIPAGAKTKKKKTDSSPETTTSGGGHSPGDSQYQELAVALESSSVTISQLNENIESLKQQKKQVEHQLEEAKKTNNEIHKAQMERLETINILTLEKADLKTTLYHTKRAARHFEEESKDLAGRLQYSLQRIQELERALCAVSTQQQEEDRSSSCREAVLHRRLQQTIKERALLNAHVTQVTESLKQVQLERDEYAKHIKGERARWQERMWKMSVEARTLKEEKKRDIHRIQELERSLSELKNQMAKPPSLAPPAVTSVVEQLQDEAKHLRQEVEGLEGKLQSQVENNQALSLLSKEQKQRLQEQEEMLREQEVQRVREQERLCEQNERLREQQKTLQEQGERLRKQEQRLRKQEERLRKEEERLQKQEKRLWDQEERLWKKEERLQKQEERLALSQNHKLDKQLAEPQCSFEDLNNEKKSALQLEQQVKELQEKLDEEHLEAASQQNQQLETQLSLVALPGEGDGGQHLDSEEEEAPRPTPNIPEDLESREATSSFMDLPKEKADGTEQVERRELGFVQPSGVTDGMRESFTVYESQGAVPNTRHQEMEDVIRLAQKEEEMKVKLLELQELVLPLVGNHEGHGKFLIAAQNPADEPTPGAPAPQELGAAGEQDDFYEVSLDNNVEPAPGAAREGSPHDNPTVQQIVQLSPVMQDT
Sequence of UniProt Q9H4A6 (Q9H4A6 whole entry, looked up): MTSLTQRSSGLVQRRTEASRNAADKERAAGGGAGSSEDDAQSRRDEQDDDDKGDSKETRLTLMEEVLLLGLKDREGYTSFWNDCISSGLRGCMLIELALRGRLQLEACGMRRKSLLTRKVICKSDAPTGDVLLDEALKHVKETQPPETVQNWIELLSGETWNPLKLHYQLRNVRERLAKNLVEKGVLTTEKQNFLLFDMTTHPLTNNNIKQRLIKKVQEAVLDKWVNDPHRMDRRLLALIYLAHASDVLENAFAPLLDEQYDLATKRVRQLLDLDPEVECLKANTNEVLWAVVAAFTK
Sequence of UniProt Q9NPR9 (Q9NPR9 whole entry, looked up): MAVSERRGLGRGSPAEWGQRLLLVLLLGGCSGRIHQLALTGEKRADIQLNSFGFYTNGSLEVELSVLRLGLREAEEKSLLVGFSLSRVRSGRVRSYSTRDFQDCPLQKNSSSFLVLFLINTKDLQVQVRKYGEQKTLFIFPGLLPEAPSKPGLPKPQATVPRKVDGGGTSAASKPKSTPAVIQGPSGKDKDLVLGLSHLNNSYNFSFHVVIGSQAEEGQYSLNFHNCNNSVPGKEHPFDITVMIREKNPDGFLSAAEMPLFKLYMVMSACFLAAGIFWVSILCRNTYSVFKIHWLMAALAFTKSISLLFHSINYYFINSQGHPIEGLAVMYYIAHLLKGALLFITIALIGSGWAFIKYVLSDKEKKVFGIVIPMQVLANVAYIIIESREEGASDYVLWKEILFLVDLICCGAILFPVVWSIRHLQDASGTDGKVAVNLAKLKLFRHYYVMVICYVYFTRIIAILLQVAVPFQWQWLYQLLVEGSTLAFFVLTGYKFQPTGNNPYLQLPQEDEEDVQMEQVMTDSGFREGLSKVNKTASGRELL
Sequence of UniProt P22692 (P22692 whole entry, looked up): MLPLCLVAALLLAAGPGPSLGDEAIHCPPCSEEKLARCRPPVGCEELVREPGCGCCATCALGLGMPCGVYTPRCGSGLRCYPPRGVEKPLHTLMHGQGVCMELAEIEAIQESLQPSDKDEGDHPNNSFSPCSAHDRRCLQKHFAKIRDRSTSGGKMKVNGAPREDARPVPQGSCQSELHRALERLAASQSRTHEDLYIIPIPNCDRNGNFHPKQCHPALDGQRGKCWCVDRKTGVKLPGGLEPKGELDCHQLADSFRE
Sequence of UniProt Q92769 (Q92769 whole entry, looked up): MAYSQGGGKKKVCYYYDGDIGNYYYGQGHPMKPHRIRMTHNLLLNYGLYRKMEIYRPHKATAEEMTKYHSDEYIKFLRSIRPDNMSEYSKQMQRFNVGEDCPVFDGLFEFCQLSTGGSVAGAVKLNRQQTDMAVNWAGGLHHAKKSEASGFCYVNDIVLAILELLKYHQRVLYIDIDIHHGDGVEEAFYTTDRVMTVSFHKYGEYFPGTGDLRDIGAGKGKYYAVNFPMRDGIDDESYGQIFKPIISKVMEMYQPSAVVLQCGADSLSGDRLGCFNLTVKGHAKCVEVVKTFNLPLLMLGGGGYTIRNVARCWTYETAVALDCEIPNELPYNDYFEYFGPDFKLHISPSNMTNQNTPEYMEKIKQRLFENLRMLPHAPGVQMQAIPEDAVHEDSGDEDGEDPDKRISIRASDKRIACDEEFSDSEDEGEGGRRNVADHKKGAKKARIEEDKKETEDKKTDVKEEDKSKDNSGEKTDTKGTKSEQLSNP

Target | log2 fold change (nilotinib) | log2 fold change [1] | log2 fold change (dasatinib) | log2 fold change [2] | log2 fold change [3] | log2 fold change (quisinostat) | log2 fold change (tipifarnib) | log2 fold change [4] | log2 fold change [5] | log2 fold change [6] | log2 fold change [7] | log2 fold change (vorinostat) | log2 fold change (silmitasertib) | log2 fold change [8] | log2 fold change (entospletinib)
HNRNPDL (UniProt O14979) | -0.208 | 0.036 | 0.016 | -0.018 | -0.005 | 0.074 | -0.002 | -0.062 | -0.008 | 0.004 | -0.032 | 0.133 | -0.01 | 0.01 | 0.01
GOLPH3 (UniProt Q9H4A6) | -0.008 | 0.008 | -0.071 | 0.044 | -0.013 | -0.065 | -0.039 | 0.012 | -0.023 | -0.02 | -0.06 | -0.06 | -0.001 | 0.023 | 0.026
GPR108 (UniProt Q9NPR9) | 0.044 | 0.033 | -0.035 | 0.011 | -0.057 | -0.063 | -0.088 | -0.013 | 0.046 | -0.002 | -0.001 | -0.024 | 0.001 | -0.007 | -0.008
HMGCL (UniProt P35914) | 0.011 | -0.041 | 0.029 | 0.023 | 0.02 | -0.017 | -0.013 | 0.018 | -0.033 | 0.015 | -0.025 | -0.226 (active) | 0.059 | 0.033 | 0
GTF3C5 isoform 3 (UniProt Q9Y5Q8) | 0.023 | -0.023 | -0.017 | -0.018 | 0.019 | -0.063 | -0.004 | 0.05 | -0.006 | 0.005 | 0.002 | -0.296 (active) | 0.016 | 0.04 | -0.021
GSK3A (UniProt P49840) | 0.026 | 0.425 | 0.021 | 0.562 (active) | 0.048 | -0.009 | -0.008 | -0.024 | 0.099 | -0.006 | -0.019 | 0.265 | 0.382 | 0.456 | 0.014
GOLGA6B (UniProt A6NDN3) | 0.039 | -0.102 | 0.009 | -0.075 | 0.161 | -0.355 | 0.051 | 0.106 | -0.008 | -0.082 | 0.019 | 0.117 | -0.002 | 0.353 (active) | -0.084
HAUS3 (UniProt Q68CZ6) | 0.02 | -0.027 | -0.075 | 0.008 | 0.003 | -0.059 | -0.045 | 0.017 | -0.015 | -0.038 | 0.007 | -0.618 (active) | -0.009 | 0.004 | 0.007
IGFBP4 (UniProt P22692) | 0.005 | -0.01 | 0.085 | -0.053 | -0.022 | -0.049 | 0.119 | -0.021 | 0.293 | -0.026 | – | 0.049 | -0.026 | 0.023 | –
GNB4 (UniProt Q9HAV0) | -0.083 | 0.055 | 0.048 | 0.127 | -0.097 | 0.042 | 0.048 | -0.172 | 0.028 | 0.007 | – | 0.006 | 0.017 | -0.059 | 0.029
HDAC2 (UniProt Q92769) | -0.022 | 0.014 | -0.024 | -0.013 | 0.044 | 0.635 (active) | -0.011 | 0.018 | 0.001 | -0.031 | 0.001 | – | -0.002 | 0.057 | -0.005
